Consider 14 molecules from PubChem BioAssay.

Experiment [1] can be described thus: inhibitors of TNFa-induced NFkB p65 translocation, primary screen, imaging, HUVEC, MLSMR starter and 10KST1 sets (AID 438;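 active = inhibition above 20% together with a positive visual image hit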;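 note: compound added about 3h40 before a 20 min TNFalpha stimulation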;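 for inhibition: signal is the nuclear over cytoplasmic p65 intensity ratio per well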). The conditions noted are these: HUVEC TNFa-induced p65 nuclear translocation; cell count: measured here: nuclei count (cytotoxicity indicator), at 2.08 µM; inhibition: at 2 µM, stronger effect = higher value, 0% TNFa-plus-vehicle, 100% no-TNFa wells.

Experiment [2] is described as follows: reduction of polyQ htt aggregates in cells – imaging, exon1htt(103Q)mCFP cells, high-content imaging, primary screen (AID 483;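 active = visual image review flags a hit and inhibition of aggregation exceeds 20%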;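 note: compound exposure lasted 3 days before fixation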;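 for nuclei count: percent of the per-plate median nuclei count of sample wells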). The conditions noted are these: exon1htt(103Q)mCFP cell line, aggregate imaging, at 2 µM; inhibition of aggregation: stronger effect = higher value; nuclei count: measured here: cell count, toxicity.
The nature of experiment [3]: endothelial E-selectin expression blockers – imaging, HUVEC, immunofluorescence, MLSMR starter and 10KST1 sets, primary screen (AID 487;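 active = visually confirmed hit in the image check and inhibition above 20%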;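 for inhibition: signal is fraction of cell area covered by stained E-selectin grains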;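 for nuclei count: 100% = median nuclei count of all wells on the same plate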). The conditions noted are these: HUVEC TNFalpha-induced E-selectin immunofluorescence imaging, at 2 µM; inhibition: stronger effect = higher value; nuclei count: measured here: cell number, toxicity.
Experiment [4] concerns the target Voltage-gated potassium channel subunit beta-2 (Rattus norvegicus) (UniProt P62483). The experiment in a line: inhibitors of rat Kvbeta2 reductase activity – biochemical, NADPH fluorescence, primary screen (AID 622;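 active = fluorescence slope higher than the sample average by over 3 SD, cut at about -0.22 in these data, passing the limit was not always enough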;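 note: slope of raw intensity against log time taken from 70 to 1610 s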). To be noted: recombinant KvBeta, 4-cyanobenzaldehyde reduction, at 10 µM, stronger effect = higher value.
Experiment [5] shares this target. The experiment in a line: enhancers of rat Kvbeta2 NADPH turnover – biochemical, NADPH fluorescence, primary screen (AID 623).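 Note: fluorescence intensity change per second fitted from 20 to 320 s.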 To be noted: Recombinant KvBeta, NADPH fluorescence decrease slope, 10 min; at 10 µM; stronger effect = lower value.
Experiment [6] has as its target Alpha-2C adrenergic receptor (Homo sapiens) (UniProt P18825). The experiment in a line: compounds altering alpha2C-coupled GIRK flux – cell-based, HEK293 alpha2C/GIRK1/2, thallium flux, primary screen (AID 624;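 active = fluorescence slope after compound addition differing from the mean of all screened samples at 99.7% confidence, in either direction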;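 note: slope of fluorescence ratio to pre-addition baseline per second over 15 to 24 s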). To be noted: thallium flux BTC fluorescence, at 10 µM, actives lie on both sides.
Experiment [7] can be described thus: blockers of RIG-like receptor reporter activation – cell-based, Sendai virus stimulus, luciferase, 10K MLSCN set, TLR/RLR signaling modifier project, primary screen (AID 602276;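 active = inhibition at or above 50% at 10 µM; inactive = inhibition below 50%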;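 note: firefly luciferase from ISG56 promoter only with Renilla not read in this screen; 0% = Sendai virus plus DMSO and 100% = medium plus DMSO without virus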). To be noted: HEK293 RL24 IRF3 luciferase reporter, at 10 µM, stronger effect = higher value. On the technique in general: A reporter such as luciferase makes a cellular process visible.
A short description of experiment [8]: TLR3 IRF3 reporter activation blockers – cell-based, poly I:C stimulus, luciferase, 10K MLSCN set, primary screen (AID 602277;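 active = inhibition of the reporter signal at or above 50%; inactive = inhibition below 50%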). The conditions noted are these: HEK293-TLR3 RL24 IRF3 luciferase reporter, at 10 µM, stronger effect = higher value.

The source made the active and inactive calls.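 Rule for the calls, unless noted: active = NADPH fluorescence slope more negative than the mean of all samples by about 3 SD, 99.7% confidence; inactive = the rest.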

Chain of Voltage-gated potassium channel subunit beta-2 (Rattus norvegicus) (P62483 whole entry, looked up): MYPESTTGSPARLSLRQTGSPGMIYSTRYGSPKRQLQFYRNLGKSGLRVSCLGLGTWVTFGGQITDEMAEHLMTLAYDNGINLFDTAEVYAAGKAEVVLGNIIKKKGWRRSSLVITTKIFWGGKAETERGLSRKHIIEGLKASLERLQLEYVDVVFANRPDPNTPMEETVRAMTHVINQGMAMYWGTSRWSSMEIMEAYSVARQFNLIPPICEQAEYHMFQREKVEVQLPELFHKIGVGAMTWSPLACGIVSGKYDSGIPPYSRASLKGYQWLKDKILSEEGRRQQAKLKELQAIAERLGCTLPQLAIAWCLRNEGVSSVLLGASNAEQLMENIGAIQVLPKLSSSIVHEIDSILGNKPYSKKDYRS
Chain of Alpha-2C adrenergic receptor (Homo sapiens) (P18825 whole entry, looked up): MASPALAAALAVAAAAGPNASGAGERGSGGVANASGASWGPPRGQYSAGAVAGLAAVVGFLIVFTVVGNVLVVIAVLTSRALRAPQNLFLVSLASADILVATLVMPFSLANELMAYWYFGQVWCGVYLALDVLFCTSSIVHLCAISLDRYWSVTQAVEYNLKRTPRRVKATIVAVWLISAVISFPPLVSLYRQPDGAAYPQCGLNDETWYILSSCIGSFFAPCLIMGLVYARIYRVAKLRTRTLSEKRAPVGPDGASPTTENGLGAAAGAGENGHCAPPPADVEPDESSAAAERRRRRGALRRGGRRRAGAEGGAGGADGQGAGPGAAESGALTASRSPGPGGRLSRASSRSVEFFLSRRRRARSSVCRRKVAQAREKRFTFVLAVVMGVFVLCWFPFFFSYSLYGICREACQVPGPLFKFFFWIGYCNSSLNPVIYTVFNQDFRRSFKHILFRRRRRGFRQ

Take `COc1ccc(C(CC(=O)O)NC(=O)c2ccccc2)cc1OC` (centres undefined): the cell count in experiment [1] was 317. Also, the inhibition was -1.6% (inactive) in experiment [1], -9% (inactive) in experiment [3], 9.8% (inactive) in experiment [7] and 28.8% (inactive) in experiment [8]. Besides, the inhibition of aggregation in experiment [2] is -6.3% (inactive). For the same molecule, the figures for the nuclei count in experiment [2] and in experiment [3] were 116% and 106%, respectively. Further, the fluorescence slope in experiment [4] was -0.311 (inactive). Also, the NADPH fluorescence slope in experiment [5] was 1e-05 (inactive). Besides, the slope in experiment [6] was 0.00391 (inactive).

As for `Cc1nc2sc(C(c3ccccc3)N3CCN(c4ccccc4F)CC3)c(O)n2n1` (centres undefined), the cell count in experiment [1] was found to be 305. Moreover, the inhibition in experiment [1] is -1% (inactive); in experiment [3], 8.6% (inactive); in experiment [7], 5.03% (inactive); in experiment [8], 5.62% (inactive). Also, in experiment [2], the inhibition of aggregation was -6.7% (inactive). The nuclei count in experiment [2] is 83.6%; in experiment [3] it was 91.8%. In addition, the fluorescence slope in experiment [4] was -0.437 (inactive). Also, in experiment [5], the NADPH fluorescence slope was 0.000106 (inactive). For the same molecule, in experiment [6], the slope is 0.00618 (inactive).

Consider `CCN(CC)Cc1c(C(=O)OC)nnn1-c1nonc1N`, for which the cell count in experiment [1] was 476. Besides, the inhibition in experiment [1] is -0.2% (inactive); in experiment [3] it was -18.2% (inactive); in experiment [7] it was 4.14% (inactive); in experiment [8], 14.8% (inactive). In addition, the inhibition of aggregation in experiment [2] is 13.9% (inactive). Moreover, the results for the nuclei count in experiment [2] and in experiment [3] were 99.5% and 107%, respectively. Moreover, in experiment [4], the fluorescence slope was -0.504 (inactive). Besides, in experiment [5], the NADPH fluorescence slope was -0.000189 (inactive). Moreover, the slope in experiment [6] is 0.00521 (inactive).

With `CCCCOC(=O)CNc1nnc(SCC(=O)OCC)[nH]c1=O`, the cell count in experiment [1] worked out at 659. In addition, the inhibition in experiment [1] is -10.5% (inactive); in experiment [3] it was -32.4% (inactive); in experiment [7], 2.96% (inactive); in experiment [8], -3.08% (inactive). Also, the inhibition of aggregation in experiment [2] was 9.9% (inactive). In addition, the nuclei count was 94.8% in experiment [2] and 110% in experiment [3]. For the same molecule, in experiment [4], the fluorescence slope is -0.572 (inactive). Besides, the NADPH fluorescence slope in experiment [5] was -7.9e-06 (inactive). For the same molecule, the slope in experiment [6] was 0.00508 (inactive).

For `Cc1nc2c(-c3ccc(F)cc3)c(C)nn2c(C)c1CCC(=O)NC(C)CCc1ccco1` (centres undefined), the cell count in experiment [1] turned out to be 791. Moreover, the inhibition in experiment [1] was 0.6% (inactive); in experiment [3], -23.2% (inactive); in experiment [7], 4.5% (inactive); in experiment [8], 26.9% (inactive). Also, in experiment [2], the inhibition of aggregation was -37.7% (inactive). Further, the figures for the nuclei count in experiment [2] and in experiment [3] were 99.5% and 110%, respectively. In addition, the fluorescence slope in experiment [4] is -0.568 (inactive). For the same molecule, the NADPH fluorescence slope in experiment [5] is -3.3e-05 (inactive). Besides, in experiment [6], the slope was 0.00479 (inactive).

As for `O=c1cc(CSc2ccccn2)c2ccccc2[nH]1`, the cell count in experiment [1] is 446. Moreover, the inhibition in experiment [1] was 1.4% (inactive); in experiment [3], -59.6% (inactive); in experiment [7], 10.1% (inactive); in experiment [8], 18.8% (inactive). The inhibition of aggregation in experiment [2] is 9.1% (inactive). The figures for the nuclei count in experiment [2] and in experiment [3] were 74.9% and 128%, respectively. The fluorescence slope in experiment [4] is -0.578 (inactive). Also, the NADPH fluorescence slope in experiment [5] was -3e-05 (inactive). Also, the slope in experiment [6] was 0.00572 (inactive).

On to `COc1ccc(C(=O)NCCn2ccc3ccccc32)c(OC)c1`, for which the cell count in experiment [1] is 280. The inhibition in experiment [1] was -2.5% (inactive); in experiment [3] it was -40.8% (inactive); in experiment [7], 1.44% (inactive); in experiment [8], -24.1% (inactive). Moreover, the inhibition of aggregation in experiment [2] is 0.8% (inactive). The nuclei count came to 80.1% in experiment [2] and 95.6% in experiment [3]. In experiment [4], the fluorescence slope is -0.608 (inactive). Also, the NADPH fluorescence slope in experiment [5] is 6.8e-06 (inactive). The slope in experiment [6] is 0.00591 (inactive).

With `COc1ccc(CCNC(=O)c2ccc(N3CCCC3=O)cc2)cc1OC`, the cell count in experiment [1] is 472. Also, the inhibition in experiment [1] is -19% (inactive); in experiment [3] it was -26% (inactive); in experiment [7] it was 8.09% (inactive); in experiment [8] it was 20.6% (inactive). The inhibition of aggregation in experiment [2] was 43.9% (active). In addition, the nuclei count came out at 62.2% in experiment [2] and 89.1% in experiment [3]. For the same molecule, the fluorescence slope in experiment [4] is -0.453 (inactive). For the same molecule, the NADPH fluorescence slope in experiment [5] was -0.000105 (inactive). Besides, the slope in experiment [6] is 0.00604 (inactive).

For the molecule `Nc1ncnc2nc(Sc3ccc(Cl)cc3)[nH]c12`, the cell count in experiment [1] amounted to 645. Further, the inhibition in experiment [1] is -8.5% (inactive); in experiment [3] it was -12.5% (inactive); in experiment [7], 10.1% (inactive); in experiment [8], 12.5% (inactive). The inhibition of aggregation in experiment [2] was -5.4% (inactive). The nuclei count in experiment [2] and in experiment [3] was 108% in each case. In experiment [4], the fluorescence slope is -0.555 (inactive). In experiment [5], the NADPH fluorescence slope is -6.5e-06 (inactive). For the same molecule, in experiment [6], the slope was 0.00627 (inactive).

Consider `CCSc1nc2ccccc2n1CC(N)=O`, for which the cell count in experiment [1] was 400. Also, the inhibition was 2.1% (inactive) in experiment [1], -62.6% (inactive) in experiment [3], 14.3% (inactive) in experiment [7] and 20.8% (inactive) in experiment [8]. Moreover, the inhibition of aggregation in experiment [2] is -4% (inactive). Further, the nuclei count in experiment [2] came to 114%; in experiment [3] it was 113%. In experiment [4], the fluorescence slope was -0.449 (inactive). For the same molecule, the NADPH fluorescence slope in experiment [5] was -0.000317 (inactive). Also, in experiment [6], the slope is 0.00599 (inactive).

Regarding `COc1ccccc1N1CCN(C(=O)N2CCOCC2)CC1`, in experiment [1], the cell count worked out at 683. The inhibition in experiment [1] was -8.1% (inactive); in experiment [3], -80.8% (inactive); in experiment [7], 19% (inactive); in experiment [8] it was 26.2% (inactive). Further, the inhibition of aggregation in experiment [2] is -2.9% (inactive). Besides, the nuclei count in experiment [2] turned out to be 100%; in experiment [3], 107%. Further, the fluorescence slope in experiment [4] was -0.417 (inactive). For the same molecule, in experiment [5], the NADPH fluorescence slope was -6.2e-05 (inactive). Moreover, the slope in experiment [6] is 0.00512 (inactive).

On to `O=C(c1ccccc1F)N1CCN(Cc2cccc(Cl)c2)CC1`, for which, in experiment [1], the cell count is 649. The inhibition is 3% (inactive) in experiment [1], -3.6% (inactive) in experiment [3], 9.77% (inactive) in experiment [7] and 10.5% (inactive) in experiment [8]. In addition, the inhibition of aggregation in experiment [2] is 10.9% (inactive). Besides, the values for the nuclei count in experiment [2] and in experiment [3] were 99.3% and 98.3%, respectively. Moreover, the fluorescence slope in experiment [4] is -0.654 (inactive). Also, the NADPH fluorescence slope in experiment [5] was 1.7e-05 (inactive). Besides, in experiment [6], the slope is 0.00876 (inactive).

On to `COC(=O)c1ccc(NC(=O)C(C)N2C(=O)c3ccccc3C2=O)cc1` (centres undefined), for which, in experiment [1], the cell count is 593. For the same molecule, the inhibition in experiment [1] was -1.8% (inactive); in experiment [3] it was -39.9% (inactive); in experiment [7] it was -2.42% (inactive); in experiment [8], 3.26% (inactive). Moreover, the inhibition of aggregation in experiment [2] is -7.5% (inactive). Further, the nuclei count in experiment [2] worked out at 103%; in experiment [3] it was 108%. In addition, in experiment [4], the fluorescence slope was -0.614 (inactive). For the same molecule, in experiment [5], the NADPH fluorescence slope is 5.9e-06 (inactive). Further, the slope in experiment [6] was 0.0058 (inactive).

For `CC(=O)Nc1ccc(S(=O)(=O)N2CCC(c3nc4ccccc4[nH]3)CC2)cc1`, in experiment [1], the cell count worked out at 232. Also, the inhibition in experiment [1] was 0% (inactive); in experiment [3], 17.7% (inactive); in experiment [7], 7.22% (inactive); in experiment [8] it was 17.6% (inactive). Besides, in experiment [2], the inhibition of aggregation was 14.3% (inactive). Also, the nuclei count was 93.3% in experiment [2] and 84.3% in experiment [3]. In addition, in experiment [4], the fluorescence slope was -0.584 (inactive). In addition, the NADPH fluorescence slope in experiment [5] was -6.2e-05 (inactive). In addition, the slope in experiment [6] is 0.00595 (inactive).

As a reminder, the inhibition is the relative decrease from the control value, in per cent.
